Hits are enriched below; roughly 2.2% of the tested compounds scored in any of these assays.
TDP43 rescue: TDP-43 toxicity inhibition in yeast; TDP-43 expressing yeast growth rescue, BacTiter-Glo, 24 h; Potency, µM (highest dose often 46.1 µM), for the others: top-dose growth rescue (activation), usual class: activators; 410,000 tested, 1.8% active; AID 652104; further: % of control where 0% means no effect; nearly all actives have a fitted effect of over 50% in size
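Growth rescue of TDP-43-toxic yeast measured as ATP luminescence (BacTiter-Glo). Cells grown to mid-log in raffinose, induced in galactose at OD600=0.02, exposed to compound 24 hr at 30 deg C.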
aSyn yeast inh: rescues yeast growth from alpha-synuclein toxicity; Yeast expressing alpha-synuclein, growth rescue, BacTiter-Glo, 24 h; Potency, µM (titrated, usually from 46.1 µM), for inactives: at the top dose growth rescue (activation), most hits filed as activators; 370,000 tested, 0.14% active; further: % of control where 0% means no effect; nearly all actives have a fitted effect of over 65% in size
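Galactose-induced alpha-syn yeast (OD600=0.02, raffinose-pregrown) + pinned cpd, 24 hr, 30 deg C; growth by BacTiter-Glo luminescence. Growth restoration scores as activation.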
Mito fusion act: blocks mitochondrial division or promotes mitochondrial fusion; S. cerevisiae fusion-defective mutant growth rescue, CellTiterGlo 48 h; Potency, µM (top dose mostly 46.1 µM), without a hit: at the top dose growth rescue (activation), hits mostly activators; 320,000 tested, 0.23% active; further: % of control where 0% means no effect; nearly all actives have a fitted effect of over 45% in size
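Compounds are tested for their ability to restore growth of mitochondrial fusion-defective yeast strains at non-permissive 37C in YPEG medium over 48 hours. Viability is quantified by luciferase luminescence.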
Abeta yeast res: A-beta toxicity reversal in yeast; yeast expressing A-beta42, growth rescue, OD600, 48 h; response scale: 0% DMSO, 100% iron-clioquinol control; Potency, µM (doses to about 46.1 µM), actives largely listed as activators; 410,000 tested, 0.063% active; AID 1347071; further: nearly all actives have a fitted effect of over 55% in size
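Yeast growth medium received pinned compounds, then yeast cells expressing toxic A-beta were added; plates incubated at 30 C for 48 hr. Growth read as absorbance at 600 nm, normalized to DMSO and equimolar FeCl3 plus clioquinol controls.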
FUS yeast rescue: suppressors of FUS proteinopathy in yeast; S. cerevisiae FUS-expressing, growth rescue, OD600, 24 h; AID 1347120; Potency, µM (doses to about 76.6 µM), most hits filed as activators; 390,000 tested, 0.24% active;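 further: plate controls were DMSO vehicle for no effect and reference control for full effect; nearly all actives have a fitted effect of over 55% in size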
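Cultures pregrown in 2.5% raffinose medium are shifted to minimal medium containing 2% galactose to express toxic FUS. Compounds are tested at several concentrations. After 24hr at 30C, growth is quantified at 600 nm absorbance.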
ERG Ets-DNA blk: inhibitors of human ERG Ets domain-DNA interaction; 370,000 tested, 0.028% active; fluorescence polarization, His-ERG Ets domain / labelled DNA; AID 624246; P11308; Potency, µM (top dose mostly 76.9 µM), for inactives: at the top dose FP activity, negative = inhibition, most hits filed as inhibitors; active means well fitted inhibition curve with a large enough effect in the polarisation, with a control signal flat; inconclusive means small, poorly fitted or top-dose-only effect, or effect the other way, or a change in a side signal; inactive means no such curve, though single readings can be large or run the other way; the % refers to the polarisation;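 further: polarization taken with two DNA probes labelled with fluorescein and Texas red; % of control where 0% means no effect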
Target sequence (P11308 whole entry, looked up, the tested form may be a part): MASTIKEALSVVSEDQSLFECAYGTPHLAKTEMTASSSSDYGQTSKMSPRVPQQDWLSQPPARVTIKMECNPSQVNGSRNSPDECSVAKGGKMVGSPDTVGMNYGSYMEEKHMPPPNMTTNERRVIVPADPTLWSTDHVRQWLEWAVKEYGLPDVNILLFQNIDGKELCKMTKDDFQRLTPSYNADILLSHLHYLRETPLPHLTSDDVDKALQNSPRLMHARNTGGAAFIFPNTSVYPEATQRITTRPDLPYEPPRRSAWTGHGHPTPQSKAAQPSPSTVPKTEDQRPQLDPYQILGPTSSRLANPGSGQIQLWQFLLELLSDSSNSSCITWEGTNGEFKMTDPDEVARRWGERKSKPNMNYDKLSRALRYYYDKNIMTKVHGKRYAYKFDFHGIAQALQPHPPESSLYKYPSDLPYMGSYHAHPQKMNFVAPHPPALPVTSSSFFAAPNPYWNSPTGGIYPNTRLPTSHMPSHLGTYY
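His-tagged ERG Ets domain (1 uM in the protein solution; 300mM KCl, 50mM Tris-HCl, 1mM EDTA, 1mM DTT, pH 7.5) received compound, then a probe mix of 5 nM fluorescein-DNA and 100nM Texas-615-DNA. Fluorescence polarization was read for both dyes.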
Starred values were filed as active, the others as inactive; i = inactive; u = inconclusive; x = no result given; [ ] = another dose, or the depositor's remark. Unless noted, the call rests on the fitted dose curve; in most records, active means well fitted curve in the direction sought with a large enough effect; inconclusive means small, poorly fitted or top-dose-only effect, or another doubt; inactive means no such curve, though single readings can be large; an effect the other way counts as inactive or inconclusive. Potency means the concentration at half of the fitted maximal effect.

SMILES | TDP43 rescue | aSyn yeast inh | Mito fusion act | Abeta yeast res | FUS yeast rescue | ERG Ets-DNA blk
Cc1ccc(/C(N)=N/OC(=O)c2ccc3c(c2)OCO3)cc1 | u | -10.2% | 27.2% | i | i | 27.6%
COc1ccc(-c2nc(NCCN(C)C)nc3ccsc23)c(C)c1 | -4.3% | 1.8% | x | i | i | x
CC(=NNC(=O)CSc1nnc(-c2ccccc2)n1-c1ccccc1)c1ccc2ccccc2c1 | x | x | x | x | i | x
COc1ccc(C(=O)O/N=C(\N)c2cccc(C)c2)cc1OC | 22.4µM* | -52.1% | u | i | i | -5.0%
CC(C)C[C@H](NC1(C(=O)NC2CCCCC2)CCOCC1)C(=O)NCC(c1ccccc1)c1ccccc1 | x | x | x | x | i | x
CC(C)(C)C(=O)NC(=S)NNC(=O)c1ccc(Cl)cc1Cl | -56.3% | 5.01µM* | -1.1% | i | i | -7.4%
CCCCN1C(=O)C(O)(c2c[nH]c3ccccc23)c2cc(Br)ccc21 (centres undefined) | u | x | x | i | i | -6.3%
Cc1ccc2c(c1)CC(C)N2S(=O)(=O)c1nnc(NC(=O)C(C)C)s1 (centres undefined) | -5.0% | x | x | i | i | 2.1%
Cc1ccc(-n2cc(-c3ccccc3)c3c(NC4CCCC4)ncnc32)cc1 | 35.5µM* | x | x | i | i | 2.9%
CN(C)c1ccc(/C=C/c2ccnc3ccccc23)cc1Br | x | 18.4% | x | x | x | x
COc1cccc(NC(=O)C(Cc2ccccc2)n2cccc2)c1 (centres undefined) | 12.6µM* | 8.1% | 20.2% | i | i | -4.2%
Cc1cc2c(cc3c(SCc4ccccc4Cl)nnc(C)n32)o1 | 8.6% | x | x | i | i | 1.3%
CC(=O)Nc1ncnc2c1c(-c1ccc(Cl)cc1)nn2C(C)(C)C | 8.9% | 3.55µM* | 7.8% | i | i | -1.7%
Cc1oc(C)c2c(=O)ccc3c(c12)OC(N)=C(C#N)C3c1ccccc1 (centres undefined) | -19.3% | 11.2% | -6.4% | i | i | u
N#Cc1ccc(-c2nc3ccc(Cl)cn3c2Cc2cccc(Cl)c2)cc1 | 12.5% | -1.9% | x | i | i | x
COc1ccc(C(C)(O)c2nc(-c3ccc(F)c(Cl)c3)cs2)cc1 (centres undefined) | 17.8µM* | -11.5% | x | u | i | x
Cc1cc(Br)c2nc(-c3ccccc3)c(Cc3cccc(Cl)c3)n2c1 | 11.2µM* | -6.6% | x | i | u | x
O=S(=O)(CCSc1nc2ccccc2o1)c1nc2ccccc2s1 | 11.2µM* | -18.2% | -2.2% | i | i | 3.6%
CC(=O)Nc1ccc(-c2ccnc3c2CC(C)(C(=O)Nc2ccc(C(C)C)cc2)O3)cc1 (centres undefined) | 35.5µM* | -34.8% | x | i | u | x
N/C(Cc1ccc([N+](=O)[O-])cc1)=N\OC(=O)c1ccc2ccccc2c1 | 11.2µM* | -32.8% | -1.9% | i | i | -1.4%
COc1ccc(C(=O)NC(c2ccccc2Cl)c2cc(Cl)c3cccnc3c2O)cc1 (centres undefined) | u | 15.8µM* | x | i | i | 3.9%
CCc1nc(NCc2ccc3c(c2)OCO3)c2oc3ccccc3c2n1 | 11.2µM* | -11.9% | 19.0% | i | i | -2.5%
Cn1cc(Cl)c(/C(N)=N/OC(=O)c2ccccc2C(F)(F)F)n1 | 20µM* | 3.2% | 7.0% | i | i | -4.2%
Cc1ccc(-n2nnnc2SCC(=O)NCC2CCCO2)cc1C (centres undefined) | 10.9% | -0.1% | -5.6% | i | i | -7.3%
O=C(CSc1ccc(-c2ccc(F)cc2)nn1)N1CCCc2ccccc21 | 22.4µM* | 4.4% | 25.0% | i | i | 1.8%
SMILES | TDP43 rescue | aSyn yeast inh | Mito fusion act | Abeta yeast res | FUS yeast rescue | ERG Ets-DNA blk
CCn1ccc2c(OCC(=O)Nc3ccccc3C(F)(F)F)cccc2c1=O | u | x | x | i | i | 5.3%
Cc1ccccc1S(=O)(=O)Nc1nc2ccccc2nc1Cl | 10µM* | -9.7% | 23.8% | i | i | 29.6%
CCCCCCCCCCn1cc(C(C)=O)c(=O)[nH]c1=O | 9.8% | 5.3% | 1.4% | i | i | 11.1%
CCC(=O)NCC[C@@H]1CCc2ccc3c(c21)CCO3 | x | x | x | x | i | x
COc1ccc(Nc2nc(-c3sc(C)nc3C)cs2)c(OC)c1 | 15.8µM* | -13.7% | -3.6% | i | i | 3.8%
O=C(Nc1ccccn1)c1cccc(S(=O)(=O)N2CCCc3ccccc32)c1 | 25.1µM* | 9.1%[1.84 µM] | 19.1% | i | i | -3.9%
Nc1[nH]c(C(=O)c2ccccc2)c(-c2cccnc2)c1C(=O)NCCc1c[nH]c2ccccc12 | x | x | x | x | i | x
Cc1ccc2nc(-c3cccc(Br)c3)c(Cc3cccc(Cl)c3)n2c1 | 35.5µM* | 1.0% | x | i | i | x
O=C(NCc1ccc(F)cc1)C(=O)NCC(c1cccs1)S(=O)(=O)c1cccs1 (centres undefined) | 10.6% | x | x | i | i | 0.5%
CCCNC(=O)c1nnsc1S(=O)(=O)c1ccc(Cl)cc1 | 1.58µM* | -67.6% | -5.0% | i | i | -0.8%
Nc1c(-c2ccc(C(F)(F)F)cc2)nc2ncccn12 | 28.8% | -0.2% | x | i | i | x
COc1cc(S(=O)(=O)NCc2ccc3c(c2)OCO3)c(OC)cc1C | u | 7.5% | 1.0% | i | i | 8.9%
CCN(CC)c1ccc(/C=C(/C#N)c2nc3ccc(C)cc3[nH]2)c(OC(C)C)c1 | u | -35.2% | 0.5% | i | 8.91µM* | u
COc1cc(/C=C/c2nc(N)nc(-c3ccccc3O)n2)cc(OC)c1OC | -8.6% | -1.0% | 1.3% | i | i | -0.7%
CCC(Nc1ccc(-c2nc(-c3ccccn3)no2)cc1[N+](=O)[O-])c1ccccc1 (centres undefined) | 7.6% | x | x | i | i | -2.7%
COc1ccc(Cn2ccc3nc(C)c(C(=O)Nc4cc(OC)c(OC)c(OC)c4)cc3c2=O)cc1 | -7.3% | x | x | i | i | 7.4%
NC(=S)Nc1cccc2cc3ccccc3cc12 | u | -24.4% | 0.5% | i | i | -4.6%
C=CCN1C(=O)[C@@H](CC(=O)N2CCSCC2)[C@]2(C(=O)OC)CCCCC=C12 | x | x | x | x | i | x
COC(=O)N[C@@H]1C[C@H]2[C@@H]3CC[C@H]4C[C@@H](OC)CC[C@]4(C)[C@H]3CC[C@]12C | 4.4% | -11.2% | 3.6% | i | i | -3.8%
COC(=O)c1c(-c2ccc(Br)cc2)noc1N | 20µM* | -2.7% | 0.2% | i | i | 0.5%
N/C(=N\OC(=O)/C=C/c1ccccc1)c1ccccc1 | 17.8µM* | -18.9% | -4.4% | i | i | x

Compound activity: PubChem BioAssay, National Center for Advancing Translational Sciences (NCATS)
